Out of some 320,000 compounds screened, about 7,600 (2.4%) were called active. About 3% were inconclusive and are not listed. This excerpt belongs to a sample that is enriched for actives. Values without a mark were called inactive. The call rests on the fitted dose curve; in most records, active means well fitted activation curve with a large enough effect; inconclusive means small, poorly fitted or top-dose-only effect; inactive means no such curve, though single readings can be large or run the other way.

The results in this text go back to PubChem BioAssay AID485313 (National Center for Advancing Translational Sciences (NCATS), 2010).
Potency means the concentration at half of the fitted maximal effect.

The test is described as follows: qHTS Assay for NPC1 Promoter Activators. Further: nearly all actives have a fitted effect of over 60% in size.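 On activation: reporter is driven by a mutant NPC1 promoter; % of control where 0% means no effect.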 As to conditions: Huh7 NPC1 promoter luciferase reporter, 24 h; series mostly up to 9.22 µM; activation: at the top concentration. Summed up:
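Stable NPC1-promoter luciferase Huh7 line; cpd (DMSO) 24 h, 37 °C, 5% CO2; Amplite luciferase reagent 10 min RT; luminescence readout. qHTS format.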
(Quantitative high-throughput screening tests each substance at several concentrations.)
For the compound `Cc1cc(C(=O)CSc2nc(N)cc(=O)[nH]2)c(C)n1-c1cccc(F)c1`, the “activation” value is -13.5%. Still for that read-out and setting: to `O=C1C=C(c2cccc(Br)c2)C[C@@H](c2ccc(F)cc2)C1` belongs -2.81%; to `C[C@H](NC(=O)c1[nH]cnc1C(=O)Nc1nccs1)c1ccccc1`, -2.02%; to `O=C(CN(C(=O)c1csnn1)c1ccc(Br)cc1)NC1CCCC1`, 1.31%. Same read-out and setting: as for `COc1ccc(OC)c(-c2csc(NC(=O)COC(=O)C3CC3)n2)c1`, the figure is -1.63%. Regarding `CC(C)(C)c1ccc(/C=C/C(=O)Nc2ncccn2)cc1`, the Potency was 3980 nM (active). As to `CCCc1nnc(NC(=O)c2cc(OC)cc(OC)c2)s1`, the “activation” value was -11.7%. On to `CCCn1c(NC(=O)C23CC4CC(CC(O)(C4)C2)C3)nc2ccccc21`, for which the “activation” value was -4.67%.

As to `COc1ccc(N(Cc2ccccc2)S(=O)(=O)c2cccc(C(=O)O)c2)cc1`, the “activation” value is 0.572%.

As for `O=C(Nc1ccc(O)cc1)c1ccc(NC(=O)c2ccco2)cc1`, the “activation” value was 23.2%. On the same count and under the same terms, to `CCCCCCCCC(=O)NCCOc1ccccc1` belongs -1.35%; to `S=C(NNC(=S)NC1CC2C=CC1C2)NC1CC2C=CC1C2` (stereo not drawn), -3.31%. As for `CN(C)c1ccnc2sc(C(=O)c3ccccc3)c(N)c12`, the Potency was 2510 nM (active). With `COc1ccccc1C1=CC(=O)C[C@H](c2ccc(F)cc2)C1`, the “activation” value was -0.292%. On to `CC(C)n1ncc2c(C(=O)NCc3ccccc3CN(C)C)cc(C3CC3)nc21`, for which the “activation” value was -4.26%. Same read-out and setting: to `C=CCN(CC=C)S(=O)(=O)c1ccc(C(=O)Nc2sc3c(c2C(N)=O)CCCCC3)cc1` belongs -8.3%; to `COc1ccccc1C(=O)Nc1ccc(C)c(S(=O)(=O)N2CCCCC2)c1`, -2.07%. As to `O=C(OCC(=O)N1CCc2ccccc21)C1CCCN1S(=O)(=O)c1ccc(Cl)cc1` (stereo not drawn), the “activation” value was -2.44%. Still for that read-out and setting: to `Cc1cccc(C(=O)O)c1[N+](=O)[O-]` belongs 1.58%. For the compound `CCN(C(=O)CSc1ncnc2sccc12)c1c(N)n(Cc2ccccc2)c(=O)[nH]c1=O`, the “activation” value was -2.5%. Same read-out and setting: as for `Cc1ccc(/C=C/C(=O)OCC(=O)NCc2ccc(Cl)cc2)o1`, the figure is -3.5%. Turning to `O=C(CN1CCN(c2ccc(Cl)cc2)CC1)N1CCCC1`, the “activation” value is -0.477%. Take `COc1ccc(C2Nc3ccccc3C(=O)N2Cc2ccccc2)cc1Cn1nnc2ccccc21` (stereo not drawn): the “activation” value was -2.11%.

`Cc1ccsc1C(=O)N/N=C/c1ccc([N+](=O)[O-])cc1`: the Potency is 3980 nM (active). For `Cc1cc(C(=O)NNC(=S)Nc2ccccc2C)cs1`, the Potency was 3160 nM (active).

On to `CC(C)(C)C(=O)CSc1ccc(S(=O)(=O)N2CCCC2)cn1`, for which the “activation” value was -4.16%. On the same count and under the same terms, to `N/C(=N\OC(=O)c1cc(-c2ccccc2)nc2ccccc12)c1ccncc1` belongs 3.57%. For `O=C(Nc1ccccc1)c1ccc2c(c1)OCO2`, the Potency is 2820 nM (active).

Consider `COc1cccc2cc(C(N)=O)/c(=N\NC(=O)c3ccccc3)oc12`, for which the Potency was 2820 nM (active).

With `C/C(CC(=O)Nc1cccc(F)c1)=N\NC(=O)C(=O)NC1CCCCC1`, the “activation” value is 0.249%. As to `c1ccc(CSc2nnc(-c3ccco3)n2Cc2ccccc2)cc1`, the Potency was 2820 nM (active). Turning to `COC(=O)/C(=C1\Oc2ccc(C(C)(C)C)cc2S1)C(F)(F)F`, the Potency is 3550 nM (active).

As to `Cc1nc(-c2ccc(NC(=O)c3cccs3)cc2)cs1`, the Potency is 355 nM (active).

As to `O=C(CNC(=O)c1ccc(F)cc1)c1ccccc1`, the Potency is 1410 nM (active).

On to `C[C@H](OC(=O)n1ccnc1)[C@@H]1O[C@@]2(C)CCC[C@@H]1O2`, for which the “activation” value was -1.99%.

With `Cc1cc(C)cc(NC(=O)N2CCCCCCC2)c1`, the “activation” value is -2.27%. Still for that read-out and setting: to `CC(=O)NCc1ccc(-c2csc(NC(=O)CCCc3nc4ccccc4c(=O)[nH]3)n2)cc1` belongs -1.72%; to `COc1ccc(NC(=O)COC(=O)c2n[nH]c3ccccc23)c(OC)c1`, 1.11%; to `CCOC(=O)N1CCN(C(=O)COc2ccc3oc4c(c3c2)CCCC4)CC1`, 0.817%. Still for that read-out and setting: as for `Cc1ccnc(N2C(=O)c3ccc([N+](=O)[O-])cc3C2=O)c1`, the figure is -0.192%; as for `Cc1[nH]c2ccccc2c1C(=O)C(C)Sc1nnc(C2CC2)o1` (stereo not drawn), -0.654%. Regarding `COc1ccccc1CNC(=O)COC(=O)CNS(=O)(=O)c1ccc(NC(C)=O)cc1`, the “activation” value was -1.15%. Still for that read-out and setting: to `O=C(Nc1ccc(C(F)(F)F)cc1)c1cccc(-n2cnnn2)c1` belongs -7.93%. Take `CCc1ccc(CN(C)C(C)C(=O)Nc2ccc(S(=O)(=O)N3CCCC3)cc2)cc1` (stereo not drawn): the “activation” value was -4.34%. The same measure, in the same setting: as for `COc1ccc([C@H]2CC(=O)C=C(c3ccc(OC(F)(F)F)cc3)C2)cc1OC`, the figure is -9.62%; as for `COc1ccc(-c2noc(CN(C)S(=O)(=O)c3ccc(C)cc3)n2)cc1`, 16.4%. Turning to `C=CCN1C(=O)C(Cc2cccc(Cl)c2)S/C1=N/N=C/c1ccco1` (stereo not drawn), the “activation” value is -2.22%. For the compound `O=C(CN1CCN(S(=O)(=O)c2cccc(Cl)c2)CC1)N1CCCCC1`, the “activation” value was -1.44%.

Regarding `COc1ccc(NC(=O)C2COc3ccccc3O2)cc1` (stereo not drawn), the Potency was 2820 nM (active). The same measure, in the same setting: to `O=C(Nc1ncc([N+](=O)[O-])s1)C1COc2ccccc2O1` (stereo not drawn) belongs 3550 nM (active). On to `COC(=O)CSc1nc(C)c2ccc(OC)cc2n1`, for which the “activation” value was -0.564%. On the same count and under the same terms, to `COc1ccc(CCNC(=O)COc2ccc3c(c2)OCO3)cc1` belongs 0.465%. Turning to `CC(C#N)(NC(=O)CN1CCN(S(=O)(=O)c2cc(C(F)(F)F)ccc2Cl)CC1)C1CC1` (stereo not drawn), the “activation” value was 4.2%. For the compound `Cc1cc(C)cc(NC(=O)C(c2ccccc2)N2CCN(CC(=O)N3CCCC3)CC2)c1` (stereo not drawn), the “activation” value was -2.46%.

For `Cc1ccc(S(=O)(=O)N2CCCCC2)cc1C(=O)N1CCN(CCO)CC1`, the “activation” value was -1.62%.

Turning to `Cn1c2cc(B(O)O)sc2c2cnn(Cc3ccccc3F)c(=O)c21`, the “activation” value was -9.76%. Same read-out and setting: as for `CC(=O)c1c(C)[nH]c(C(=O)OCC(=O)Nc2c(C)cccc2C)c1C`, the figure is -10.2%. Still for that read-out and setting: to `CN1CCN(S(=O)(=O)c2cccc(C(=O)Nc3sccc3C#N)c2)CC1` belongs 6.45%; to `O=C(COC(=O)c1ccc(O)cc1O)NNC(=O)c1cccs1`, -3.96%; to `CC(C)N(C(=O)CN1CCN(S(=O)(=O)c2ccc(Br)s2)CC1)C(C)C`, -2.79%. With `C=CCSc1ccc(S(=O)(=O)N2CCN(C)CC2)cn1`, the “activation” value is 1.46%.

With `CNC(=S)N/N=C/c1ccc(N2CCOCC2)s1`, the “activation” value was 2.1%. The same measure, in the same setting: as for `COc1ccc2c3c(c(=O)oc2c1)C1O[C@](CCCCN2C(=O)c4ccccc4C2=O)(Cc2c1ccc1ccccc21)O3`, the figure is -3.07% [at 1.84 µM]; as for `CN(c1ccccc1)S(=O)(=O)c1ccc(C(=O)NCCc2ccccc2)cc1`, 16.8%; as for `COc1ccc(Cl)cc1NC(=O)COc1ccc2c(c1)OCO2`, -1.02%.

In the case of `O=C(Nc1cccnc1)c1cccc(S(=O)(=O)N2CCCC2)c1`, the “activation” value was -5.6%.

As for `COc1cc(SC)ccc1C(=O)Nc1cc(C)ccn1`, the Potency was 3160 nM (active). Take `O=C1C=C(c2cccc(Cl)c2O)C[C@@H](c2ccc(F)cc2)C1`: the “activation” value was -0.0087%.
